# Results from PubChem BioAssay (EPA / NIEHS).
# Records with an inconclusive call do not appear. Calls of active or inactive are those of the source. How the source made its calls: active means hit-call score of the fitted dose curve at least 0.9, where 1 is the maximum; inconclusive means response in the unintended direction; inactive means score below 0.9.
# Key:
# [1] = biological target: Estrogen receptor (Homo sapiens) (UniProt P03372); assay: OT_ER_ERaERa_1440: Odyssey Thera (OT) 24-hour HEK293T Protein-Complementation Assay for Estrogen Receptor-alpha/-alpha Homodimer (AID 2283349);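 further: hits raise fluorescence above DMSO for agonists and antagonists alike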
# Method in brief: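 Stably transfected HEK293T; ERα LBD homodimer PCA. 24 h dosing, fluorescence intensity read, gain-of-signal vs DMSO.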
# [2] = biological target: Estrogen receptor (Homo sapiens) (UniProt P03372); assay: OT_ER_ERaERa_0480: Odyssey Thera (OT) 8-hour HEK293T Protein-Complementation Assay for Estrogen Receptor-alpha/-alpha Homodimer (AID 2283351);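 further: rise in fluorescence from reassembled reporter fragments on ERα LBD homodimer in nucleus or whole cell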
# Method in brief: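 Read-out: fluorescence intensity rise relative to DMSO, nuclear for agonists, nuclear plus cytoplasmic for antagonists. Construct is the ERα LBD (aa 310-547) homodimer fragment-complementation pair, stably expressed in HEK293T; exposure 8 h.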
# [3] = biological target: human Peroxisome Proliferator-activated Receptor alpha (PPARa), PPARA (gene 5465) (UniProt Q07869); assay: NVS_NR_hPPARa: NovaScreen (NVS) Nuclear Receptor Binding Assay for human Peroxisome Proliferator-activated Receptor alpha (PPARa) (AID 2283359);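 further: activity means loss of TR-FRET signal versus DMSO baseline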
# Method in brief: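 One-hour incubation, cell-free extracted protein, TR-FRET binding readout; signal loss vs DMSO scored. Screen: 25 uM duplicates, confirmatory dose series for actives.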
# [4] = biological target: T1, Estrogen receptor (Homo sapiens) + Estrogen receptor beta (Homo sapiens) (UniProt P03372+Q92731); assay: OT_ER_ERaERb_0480: Odyssey Thera (OT) 8-hour HEK293T Protein-Complementation Assay for Estrogen Receptor-alpha/-beta Heterodimer (AID 2283352)
# Method in brief: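 Fluorescence increase from reconstituted reporter fragments, quantified by laser scanning cytometer, reflects ER-alpha/ER-beta heterodimer formation in human HEK293T cells. Exposure 8 h; positive-direction fitting against DMSO vehicle.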
# [5] = biological target: Androgen Receptor/SRC-1 Co-activator, AR (gene 367) (UniProt P10275); assay: OT_AR_ARSRC1_0960: Odyssey Thera (OT) 16-hour HEK293T Protein-Complementation Assay for Androgen Receptor/SRC-1 Co-activator (AID 2283353);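 further: actives raise the signal above DMSO so potency reflects increased AR and SRC-1 complex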
# Method in brief: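 Readout: 488 nm nuclear-to-cytoplasmic fluorescence ratio from imaging of at least 400 cells per image, 16 h post-dose. Reporter is Venus YFP complementation between AR and SRC-1 fusions, stably expressed in HEK293T; activity scored upward relative to DMSO.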
# [6] = biological target: Androgen Receptor/SRC-1 Co-activator, AR (gene 367) (UniProt P10275); assay: OT_AR_ARSRC1_0480: Odyssey Thera (OT) 8-hour HEK293T Protein-Complementation Assay for Androgen Receptor/SRC-1 Co-activator (AID 2283354);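 further: hits raise the complementation signal above DMSO so AC50 marks enhancers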
# Method in brief: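 After 8 h dosing, stably expressing HEK293T cells with split-Venus AR/SRC-1 fusions were imaged (488, 635nm). The 488nm N/C ratio per image gave the endpoint, analysed in the positive direction against DMSO.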
# [7] = biological target: T1, Estrogen receptor (Homo sapiens) + Estrogen receptor beta (Homo sapiens); assay: OT_ER_ERaERb_1440: Odyssey Thera (OT) 24-hour HEK293T Protein-Complementation Assay for Estrogen Receptor-alpha/-beta Homodimer (AID 2283356);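 further: heteromer of ER alpha and ER beta binding domains; hits raise reporter fluorescence and both agonists and antagonists give an increase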
# Method in brief: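 Fragment complementation between ER alpha (310-547) and ER beta (263-489) ligand-binding domains in HEK293T cells; signal read 24 h post-dosing by laser scanning cytometer. Gain of fluorescence relative to DMSO fitted.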
# [8] = biological target: Estrogen receptor beta (Homo sapiens) (UniProt Q92731); assay: OT_ER_ERbERb_0480: Odyssey Thera (OT) 8-hour HEK293T Protein-Complementation Assay for Estrogen Receptor-beta/-beta Homodimer (AID 2283357);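 further: active means signal gain over DMSO baseline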
# Method in brief: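 Fluorescence gain from complemented reporter fragments on ER-beta LBD homodimer in HEK293T was quantified against DMSO controls after 8 h treatment, fixation in 4% formaldehyde and Draq5 staining.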
# PGR (gene 5241) = PGR (gene 5241) (UniProt P06401); assay: NVS_NR_hPR: NovaScreen (NVS) Nuclear Receptor Binding Assay for human Progestron Receptor (PR) (AID 2283360);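 further: active means loss of bound radioligand signal versus DMSO baseline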
# Method in brief: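 Cell-free radioligand binding using receptor protein extracted from T47D cells, read by scintillation counting 18 hours after dosing. Loss of signal relative to DMSO baseline indicates displacement; primary screen single concentration 25 uM in duplicate, actives followed in concentration series.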
# Estrogen receptor (Homo sapiens), sequence (P03372 whole entry, looked up, the tested form may be a part): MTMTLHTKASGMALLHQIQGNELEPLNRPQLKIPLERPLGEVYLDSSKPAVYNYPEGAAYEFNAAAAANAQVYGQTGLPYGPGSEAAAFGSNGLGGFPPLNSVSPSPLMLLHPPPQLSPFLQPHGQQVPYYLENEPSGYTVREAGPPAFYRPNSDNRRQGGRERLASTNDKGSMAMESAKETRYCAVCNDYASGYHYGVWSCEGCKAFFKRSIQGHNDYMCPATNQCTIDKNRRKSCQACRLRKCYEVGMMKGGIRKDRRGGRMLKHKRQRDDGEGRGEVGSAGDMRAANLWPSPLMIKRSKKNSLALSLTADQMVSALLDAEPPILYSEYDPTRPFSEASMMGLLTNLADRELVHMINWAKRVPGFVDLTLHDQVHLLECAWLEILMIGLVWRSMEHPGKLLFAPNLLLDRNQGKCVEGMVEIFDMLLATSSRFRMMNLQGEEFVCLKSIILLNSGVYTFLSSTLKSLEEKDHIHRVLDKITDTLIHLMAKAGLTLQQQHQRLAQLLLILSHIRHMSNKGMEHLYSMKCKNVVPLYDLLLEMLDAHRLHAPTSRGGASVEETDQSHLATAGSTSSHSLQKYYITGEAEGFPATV
# T1 sequence (P03372 whole entry, looked up, the tested form may be a part): as above
# T1 sequence (Q92731 whole entry, looked up, the tested form may be a part): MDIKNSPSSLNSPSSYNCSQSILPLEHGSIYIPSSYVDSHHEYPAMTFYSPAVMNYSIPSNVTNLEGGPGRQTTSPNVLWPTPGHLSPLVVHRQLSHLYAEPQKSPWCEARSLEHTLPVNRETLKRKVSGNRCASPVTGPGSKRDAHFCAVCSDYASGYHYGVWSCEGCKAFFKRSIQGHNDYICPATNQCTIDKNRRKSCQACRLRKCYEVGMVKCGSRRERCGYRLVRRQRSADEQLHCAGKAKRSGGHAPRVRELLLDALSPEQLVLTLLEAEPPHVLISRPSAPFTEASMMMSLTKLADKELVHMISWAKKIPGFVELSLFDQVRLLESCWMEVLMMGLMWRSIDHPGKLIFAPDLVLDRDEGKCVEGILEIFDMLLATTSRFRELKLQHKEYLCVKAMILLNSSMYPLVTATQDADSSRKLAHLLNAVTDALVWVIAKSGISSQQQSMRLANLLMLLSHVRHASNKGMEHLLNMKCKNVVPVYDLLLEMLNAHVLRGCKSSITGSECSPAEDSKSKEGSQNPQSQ
# PGR (gene 5241), sequence (P06401 whole entry, looked up): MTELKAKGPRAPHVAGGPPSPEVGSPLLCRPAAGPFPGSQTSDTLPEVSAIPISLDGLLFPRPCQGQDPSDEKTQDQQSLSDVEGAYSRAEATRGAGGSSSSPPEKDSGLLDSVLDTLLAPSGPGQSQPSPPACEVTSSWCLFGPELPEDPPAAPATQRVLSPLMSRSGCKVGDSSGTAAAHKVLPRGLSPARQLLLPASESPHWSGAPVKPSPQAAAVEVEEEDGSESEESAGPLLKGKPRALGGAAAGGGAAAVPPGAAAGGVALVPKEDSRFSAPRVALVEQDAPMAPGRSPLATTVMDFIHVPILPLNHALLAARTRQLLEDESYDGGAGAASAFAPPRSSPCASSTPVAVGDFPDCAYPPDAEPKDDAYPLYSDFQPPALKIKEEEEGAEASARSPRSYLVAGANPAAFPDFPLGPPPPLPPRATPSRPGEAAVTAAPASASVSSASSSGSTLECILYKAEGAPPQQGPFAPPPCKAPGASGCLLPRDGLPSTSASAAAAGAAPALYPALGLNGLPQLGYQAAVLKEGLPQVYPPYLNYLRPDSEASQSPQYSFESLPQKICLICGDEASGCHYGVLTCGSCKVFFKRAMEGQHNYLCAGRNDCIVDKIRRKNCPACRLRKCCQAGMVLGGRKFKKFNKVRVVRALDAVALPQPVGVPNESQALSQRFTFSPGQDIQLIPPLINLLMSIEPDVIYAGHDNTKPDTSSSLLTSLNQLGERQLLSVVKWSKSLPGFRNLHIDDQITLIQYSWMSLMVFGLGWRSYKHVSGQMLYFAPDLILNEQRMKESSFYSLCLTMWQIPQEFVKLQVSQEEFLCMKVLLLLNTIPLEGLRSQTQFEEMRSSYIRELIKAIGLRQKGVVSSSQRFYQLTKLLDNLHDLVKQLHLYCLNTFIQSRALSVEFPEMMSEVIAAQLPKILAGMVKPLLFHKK
# Androgen Receptor/SRC-1 Co-activator, AR (gene 367), sequence (P10275 whole entry, looked up, the tested form may be a part): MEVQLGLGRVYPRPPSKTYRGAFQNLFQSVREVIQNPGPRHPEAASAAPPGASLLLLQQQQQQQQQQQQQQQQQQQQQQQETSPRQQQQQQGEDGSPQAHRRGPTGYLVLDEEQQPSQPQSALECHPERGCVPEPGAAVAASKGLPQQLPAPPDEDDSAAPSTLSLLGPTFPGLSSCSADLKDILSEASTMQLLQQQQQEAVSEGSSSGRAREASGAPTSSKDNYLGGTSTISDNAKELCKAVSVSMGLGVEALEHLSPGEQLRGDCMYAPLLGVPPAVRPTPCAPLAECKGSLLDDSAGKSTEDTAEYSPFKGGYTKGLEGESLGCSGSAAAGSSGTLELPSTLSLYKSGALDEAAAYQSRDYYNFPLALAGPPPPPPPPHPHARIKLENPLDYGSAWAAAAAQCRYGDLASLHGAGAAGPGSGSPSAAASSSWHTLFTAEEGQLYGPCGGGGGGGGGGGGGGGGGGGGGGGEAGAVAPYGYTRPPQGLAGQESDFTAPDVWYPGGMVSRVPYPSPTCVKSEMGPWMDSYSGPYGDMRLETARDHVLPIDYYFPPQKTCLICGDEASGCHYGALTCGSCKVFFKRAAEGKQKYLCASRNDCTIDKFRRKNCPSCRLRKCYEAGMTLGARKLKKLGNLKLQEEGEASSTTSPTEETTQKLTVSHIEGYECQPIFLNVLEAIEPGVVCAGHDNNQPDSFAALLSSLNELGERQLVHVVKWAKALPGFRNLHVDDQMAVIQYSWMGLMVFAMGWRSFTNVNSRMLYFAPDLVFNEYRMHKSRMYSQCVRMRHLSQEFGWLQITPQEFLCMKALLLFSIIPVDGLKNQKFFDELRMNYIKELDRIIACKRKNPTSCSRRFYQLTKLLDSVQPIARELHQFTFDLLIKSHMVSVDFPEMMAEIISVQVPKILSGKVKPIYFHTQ
# Estrogen receptor beta (Homo sapiens), sequence (Q92731 whole entry, looked up, the tested form may be a part): as the sequence (Q92731 whole entry, looked up, the tested form may be a part) above
# human Peroxisome Proliferator-activated Receptor alpha (PPARa), PPARA (gene 5465), sequence (Q07869 whole entry, looked up): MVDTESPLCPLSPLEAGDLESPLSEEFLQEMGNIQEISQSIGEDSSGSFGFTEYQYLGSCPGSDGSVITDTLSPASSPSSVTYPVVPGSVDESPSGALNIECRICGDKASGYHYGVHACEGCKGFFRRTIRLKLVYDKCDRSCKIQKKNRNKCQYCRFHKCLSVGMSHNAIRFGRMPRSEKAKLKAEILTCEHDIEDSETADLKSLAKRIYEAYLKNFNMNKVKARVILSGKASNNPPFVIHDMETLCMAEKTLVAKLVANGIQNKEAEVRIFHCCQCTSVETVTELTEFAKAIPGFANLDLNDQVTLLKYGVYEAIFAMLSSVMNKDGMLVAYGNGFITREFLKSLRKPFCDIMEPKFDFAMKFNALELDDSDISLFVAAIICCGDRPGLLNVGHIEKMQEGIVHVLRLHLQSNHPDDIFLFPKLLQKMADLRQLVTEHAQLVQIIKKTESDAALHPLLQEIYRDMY
smiles,measurement,setting,value
CC(=O)C=C(C)C,AC50,[1],26.6 µM (active)
same,outcome,[2],inactive
same,outcome,[3],inactive
CC(C)c1cccc(C(C)C)c1O,outcome,[2],inactive
same,outcome,[4],inactive
same,outcome,[5],inactive
same,outcome,[6],inactive
same,outcome,[7],inactive
same,outcome,[8],inactive
N#CN=C(N)N,outcome,[1],inactive
same,outcome,[2],inactive
same,outcome,[4],inactive
same,outcome,[7],inactive
same,outcome,[8],inactive
Nc1cccc2ccccc12,outcome,PGR (gene 5241),inactive
C1CCC(NC2CCCCC2)CC1,outcome,[2],inactive
COc1ccc(C=O)cc1OC,outcome,[2],inactive
same,outcome,[7],inactive
same,outcome,[8],inactive
Cl/C=C/Cl,outcome,[2],inactive
N#CCc1ccc(Cl)cc1,outcome,PGR (gene 5241),inactive
CC(=O)c1cc(C(C)(C)C)cc2c1CCC2(C)C,outcome,[1],inactive
same,outcome,[2],inactive
COC[C@H](C)N(C(=O)CCl)c1c(C)csc1C,AC50,PGR (gene 5241),8.39 µM (active)
Cc1ccc2ccccc2c1C,outcome,[1],inactive
same,outcome,[2],inactive
same,outcome,[4],inactive
same,outcome,[5],inactive
same,outcome,[6],inactive
same,outcome,[7],inactive
same,outcome,[8],inactive
Cn1sc(Cl)cc1=O,outcome,[2],inactive
same,outcome,[4],inactive
same,outcome,[7],inactive
same,outcome,[8],inactive
CCCCCCCCSC(=O)Oc1cc(Cl)nnc1-c1ccccc1,outcome,[1],inactive
same,outcome,[2],inactive
same,outcome,[3],inactive
[O-][Cl+2]([O-])O,outcome,[1],inactive
same,outcome,[2],inactive
same,outcome,[4],inactive
same,outcome,[7],inactive
O=C1C(Cl)=C(Cl)C(=O)c2ccccc21,AC50,[2],11.9 µM (active)
CC(C#N)CCC#N (stereo not drawn),outcome,[1],inactive
same,outcome,[2],inactive
same,outcome,[4],inactive
same,outcome,[7],inactive
same,outcome,[8],inactive
c1cc[c]([Hg][c]2ccccc2)cc1,outcome,[2],inactive
same,AC50,[5],41.9 µM (active)
same,AC50,[6],32.2 µM (active)
same,outcome,[7],inactive
C=CC(=O)N(C)C,outcome,PGR (gene 5241),inactive
C=C(C)C#N,outcome,[1],inactive
same,outcome,[2],inactive
same,outcome,[4],inactive
same,outcome,[7],inactive
same,outcome,[8],inactive
